Type in all cases: functional
Assay [1] has as its target Solute carrier family 2, facilitated glucose transporter member 1 (Homo sapiens) (UniProt P11166). Put plainly: ST_JUDE_LEISH: Cytotoxicity at 2uM final concentration against transgenic Leishmania Mexicana promastigotes LmGLUT1 that are glucose transport deficient and complemented with the human glucose transporter GLUT1. Activity is measured by DNA content using SYBR green in vitro.

Assay [2] deals with Hexose transporter 1 (Plasmodium falciparum) (UniProt O97467). Put plainly: ST_JUDE_LEISH: Cytotoxicity at 2uM final concentration against transgenic Leishmania Mexicana promastigotes LmPfHT that are glucose transport deficient and complemented with the Plasmodium falciparum hexose transporter. Activity is measured by DNA content using SYBR green in vitro.
The target in assay [3] is Glucose transporter (Leishmania mexicana) (UniProt O61059). Put plainly: ST_JUDE_LEISH: Cytotoxicity at 2uM final concentration against transgenic Leishmania Mexicana promastigotes LmGT2 that are glucose transport deficient and complemented with the L. Mexicana glucose transporter 2. Activity is measured by DNA content using SYBR green in vitro.

Each structure is given as a SMILES string.

Chain of Solute carrier family 2, facilitated glucose transporter member 1 (Homo sapiens) (P11166 whole entry): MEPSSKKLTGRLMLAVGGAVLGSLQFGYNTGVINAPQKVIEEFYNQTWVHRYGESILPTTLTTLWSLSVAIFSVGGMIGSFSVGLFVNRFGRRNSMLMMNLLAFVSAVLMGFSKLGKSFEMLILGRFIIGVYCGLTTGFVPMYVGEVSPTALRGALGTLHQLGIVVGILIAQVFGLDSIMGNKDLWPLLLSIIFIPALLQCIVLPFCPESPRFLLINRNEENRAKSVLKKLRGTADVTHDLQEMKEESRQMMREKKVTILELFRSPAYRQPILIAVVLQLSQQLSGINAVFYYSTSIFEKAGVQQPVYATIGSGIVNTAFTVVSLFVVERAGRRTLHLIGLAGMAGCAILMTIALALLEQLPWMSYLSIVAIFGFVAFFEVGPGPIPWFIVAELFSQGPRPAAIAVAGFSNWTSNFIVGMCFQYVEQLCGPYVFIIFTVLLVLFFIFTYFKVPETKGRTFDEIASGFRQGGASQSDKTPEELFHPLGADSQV

In the case of `Cc1ccc(CCC(C)NCC(O)c2cccc(Cl)c2)cc1` (stereo not drawn), the inhibition was determined as 12.8% in assay [1], 13.1% in assay [2] and 11.1% in assay [3].
The like results for `N=C(/N=C(/NCCCCCCN/C(=N\C(=N)Nc1ccc(Cl)cc1)N1CCCCC1)N1CCCCC1)Nc1ccc(Cl)cc1` were, in that order, -2.47%, -2.65% and -0.71%.
Consider `Oc1ccccc1CNC1CCCCC1NCc1ccccc1O` (stereo not drawn), for which the values for the inhibition in assay [1], in assay [2] and in assay [3] were 7.77%, 9.96% and 4.48%, respectively.
The like results for `CN1CCN(Cc2nc(-c3ccc4c(Nc5ccc(Oc6ccccc6)cc5)ccnc4c3)cs2)CC1` were, in that order, 2.66%, 2.64% and 1.74%.
For `O=C(/C=C/c1ccc(Cl)c(Cl)c1)NCC[C@@H]1C[C@H]1CCN1CCC(c2c[nH]c3ccccc23)CC1` the same measures were 9.6%, 8.4% and 6.24%.
As for `CC1CCC(NCc2c(O)ccc3ccccc23)CC1` (stereo not drawn), the inhibition in assay [1] turned out to be 2.01%; in assay [2] it was 1.89%; in assay [3] it was 2.46%.
For `COc1cc(F)c2ncc(Cl)c(C(O)CN3CCC(NC(=O)c4ccc5c(n4)NC(=O)CO5)CC3)c2c1` (stereo not drawn) the same measures were 1.02%, 0.57% and -1.35%.
For `CCOc1c(Br)cc(C)cc1CNCCCNc1nc2ccccc2[nH]1` the same measures were 1.35%, -0.49% and 1.33%.
The like results for `Cc1oc(-c2cccc(Oc3ccccc3)c2)nc1CN(Cc1cnn(C)c1)C(C)C` were, in that order, 1.56%, 1.15% and 1.83%.
Turning to `COc1ccc(-c2ccc(NC(=O)c3cccc(Cl)c3)c(F)c2)cc1CNC(C)C`, the inhibition stood at 9.29% in assay [1], 7.16% in assay [2] and 4.55% in assay [3].
With `N#Cc1ccc(N2CCN(C(=O)c3cccc(-c4noc(C(F)(F)F)n4)c3)CC2)nc1`, the inhibition is 0.27% in assay [1], 0.91% in assay [2] and -0.23% in assay [3].
The like results for `O=C(c1cccc(-c2noc(C(F)(F)F)n2)c1)N1CCN(c2ccncc2)CC1` were, in that order, 11.1%, 10.9% and 10.8%.
With `CC(CN(C)C)C(=O)Nc1cccc(-c2ccc(-c3nc4cc(C(F)(F)F)ccc4[nH]3)cc2)c1` (stereo not drawn), the inhibition in assay [1] is 11%; in assay [2] it was 9.17%; in assay [3], 4.86%.
For `CN(C)CCCNCc1ccc(-c2ccc(F)c(Cl)c2)o1` the same measures were -0.74%, 0.82% and -0.76%.
For `CC(C)NCc1ccc(-c2ccc(-c3nc4cc(F)ccc4[nH]3)cc2)cc1` the same measures were 7.9%, 8.81% and 6.75%.
The like results for `CNC(=O)c1cc(NCCCNCc2ccc(Cl)c(C(F)(F)F)c2)nc2ccccc12` were, in that order, -1.98%, -1.73% and -2.48%.
Turning to `CN(C)CCCNCc1ccc(-c2ccc(CNCCc3ccccc3)cc2)cc1`, the inhibition in assay [1] was -0.43%; in assay [2], 0.15%; in assay [3], -0.49%.
Turning to `Cc1ccc(Nc2c3ccccc3nc3ccc(C)cc23)cc1`, the inhibition was 4.86% in assay [1], 7.1% in assay [2] and 2.9% in assay [3].
For `COc1ccnc(NCCCNCc2cn(S(=O)(=O)c3ccccc3)c3ccccc23)c1` the same measures were 2.74%, 3.67% and 0.11%.
The like results for `O=C(CCCCCNC(=O)c1ccc(O)c(-c2ccc(Cl)c(Cl)c2)c1)NCc1cccc(C(F)(F)F)c1` were, in that order, -1.4%, -1.74% and -4.05%.
The like results for `COc1ccc(-c2ccc(NC(=O)c3ccc(C#N)cc3)cc2)cc1CN1CCC(O)CC1` were, in that order, -0.1%, -0.59% and -0.53%.
As to `Cc1cc(=O)c(-c2ccc(Oc3cccc(OC(F)(F)F)c3)cc2)c(C)[nH]1`, the inhibition in assay [1] is 1.89%; in assay [2] it was 1.17%; in assay [3], -1.14%.
For `CNC(=O)CC(=O)NCCc1ccc(Cl)cc1` the same measures were -0.63%, 1.17% and 0.06%.
For `O=C(Nc1cccc(F)c1)N1CCC(NS(=O)(=O)c2ccc(Br)cc2)CC1` the same measures were 4.47%, 4% and 2.63%.
For `COC(=O)C(NC(=O)c1ccc(-c2ccc(-c3nc4ccccc4[nH]3)s2)cc1)c1ccc(O)cc1` (stereo not drawn) the same measures were 3.31%, 2.37% and 3.11%.
As to `COc1ccc(-c2cnc(NCc3ccccc3)nc2)cc1CNC1CCN(C)CC1`, the inhibition in assay [1] is -0.17%; in assay [2], 1.06%; in assay [3], -0.94%.
For `Cc1cc2nc(-c3cc(Br)ccc3O)c(-c3cc(Br)ccc3O)nc2cc1C` the same measures were -1.26%, -1.38% and -1.13%.
The like results for `Nc1nc(N)c2c(Oc3ccc(Cl)c(Cl)c3)cccc2n1` were, in that order, 0.48%, -0.05% and -3.94%.
With `N#Cc1cc(C(=O)c2cc(Br)ccc2O)cn(C2CCCCC2)c1=O`, the inhibition amounted to 0.39% in assay [1], 1.1% in assay [2] and 3.8% in assay [3].
Consider `Cc1cccc2nc(-c3ccc(-c4cccc(CN5CCC(C(N)=O)CC5)c4)s3)[nH]c12`, for which the inhibition in assay [1] was -1.68%; in assay [2], 2.17%; in assay [3] it was 1.29%.
The like results for `COc1cc(Cc2cnc(N)nc2N)c2ccsc2c1OC` were, in that order, 4.16%, 3.31% and 1.58%.
For `Clc1cc(Cl)c2cc(CNCCCNc3ccc4ccccc4n3)[nH]c2c1` the same measures were 0.53%, 0.95% and 1%.
For `CC(O)CNc1nc2ccccc2n1CC(=O)Nc1cccc(C(=O)Nc2cccc(C(F)(F)F)c2)c1` (stereo not drawn) the same measures were 1.41%, 1.81% and 4.48%.
As for `N#Cc1ccc(-c2ccc(C(=O)NC3CCN(CCN4CCC(c5cn(CCO)c6ccccc56)CC4)CC3)cc2)cc1`, the inhibition in assay [1] is 1.3%; in assay [2], 1.27%; in assay [3] it was 1.44%.
The like results for `Nc1ncc(-c2ccc3nccc(-c4ccncc4)c3c2)cc1S(=O)(=O)N1CCOCC1` were, in that order, 5.11%, 3.05% and 1.27%.
In the case of `NS(=O)(=O)c1cccc(-c2ccc3ncc(N4CCOCC4)nc3c2)c1`, the inhibition is 1.24% in assay [1], 2.84% in assay [2] and -0.09% in assay [3].

The term inhibition denotes the relative decrease from the control value, in per cent.

Source of the values: ChEMBL document CHEMBL3433997, “St. Jude Leishmania screening dataset” (2016).
